Results filed as inconclusive are left out. Unmarked numbers belong to inactive results. Calls follow the shape of the dose curve; as a rule, active = well fitted cell-killing curve with a large enough effect; inconclusive = small, poorly fitted or top-dose-only effect, or effect the other way; inactive = flat fitted curve, though single readings scatter.
What follows are molecules tested on Hek293T (assay: Primary qHTS to identify gynecologic anti-cancer compounds using libraries of approved drugs and bioactive compounds (AID 1345084; also: nearly all actives have a fitted effect of over 55% in size)). Details: Gynecologic cancer cell panel viability, ATPlite luminescence, 48 h, control line for the selectivity index; series mostly up to 57.5 µM; activity change, negative = cytotoxicity: at the top concentration.
Summary of the method: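 Cytotoxicity screen measuring ATP content by luciferase luminescence. Each compound is applied at five concentrations for 48 h at 37 C with 5% CO2.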
% is scaled to controls: 0 for no effect and ±100 for the full control effect.

Compound | activity change, negative = cytotoxicity
CC1(C)CC[C@]2(C(=O)O[C@@H]3O[C@H](CO)[C@@H](O)[C@H](O)[C@H]3O)CC[C@]3(C)C(=CCC4[C@@]5(C)CC[C@H](OC6OC(C(=O)O)C(OC7OC(CO)C(O)C(O)C7O)C(O)C6O)C(C)(C)C5CC[C@]43C)C2C1 (some centres not stated) | 10.4% [at 11.6 µM]
COc1cccc(CN(C(=O)CC(C)(C)C)C2CC(C(=O)N3CCNCC3)N(Cc3ccc4c(c3)OCO4)C2)c1 (configuration not stated) | 4.28%
C/C=C(/C)C(=O)OC1CC(C)(C)CC2C3=CCC4C5(C)CCC(OC6OC(C)C(OC7OC(C(=O)O)C(O)C(OC8OC(CO)C(O)C(O)C8OC8OC(CO)C(O)C(O)C8O)C7O)C(O)C6O)C(C)(C)C5CCC4(C)C3(C)C(OC(=O)/C=C/C=C/C=C/CCC)C(OC(C)=O)C12CO (configuration not stated) | -3.11% [at 6.55 µM]
Cc1ccc(-c2c(-c3nn(C)c4ncnc(N5CC[C@H](N6CCCCC6)C5)c34)cnn2C)cc1 | -0.661%
O=C(/C=C/C=C/c1ccc2c(c1)OCO2)N1CCCCC1 | -5.69%
O=C(O)c1cc(O[C@@H]2O[C@H](CO)[C@@H](O)[C@H](O)[C@H]2O)ccc1O | -4.53% [at 38.5 µM]
Nc1nc(COC(=O)c2ccc([N+](=O)[O-])cc2)nc(Nc2ccccc2)n1 | 2.15%
C[C@@H]1O[C@@H](O[C@H]2[C@H](O[C@H]3[C@H](O[C@H]4CC[C@@]5(C)C(CC[C@]6(C)C5CC=C5[C@@H]7CC(C)(C)C[C@@H](O)[C@]7(C)CC[C@]56C)[C@@]4(C)CO)O[C@H](C(=O)O)[C@@H](O)[C@@H]3O)O[C@H](CO)[C@H](O)[C@@H]2O)[C@H](O)[C@H](O)[C@H]1O (some centres not stated) | -1.54% [at 11.6 µM]
COc1cc(CO)ccc1O[C@@H]1O[C@H](CO)[C@@H](O)[C@H](O)[C@H]1O | 13% [at 38.5 µM]
COC(=O)c1c(CC=C(C)C)c(OC2OC(CO)C(O)C(O)C2O)c2ccccc2c1OC1OC(CO)C(O)C(O)C1O (configuration not stated) | 1.88% [at 25.3 µM]
COc1ccc(C2(O)c3c(ccc4c3OC(C)(CCC=C(C)C)C=C4)NC(=O)C2OC)cc1 (configuration not stated) | -5.46% [at 25.3 µM]
Cc1ccc(C)c(NC(=O)CNS(=O)(=O)c2ccc3[nH]c(=O)oc3c2)c1 | 18.6%
CO[C@H]1c2cc(C(C)C)c(O)c(O)c2[C@@]23CCCC(C)(C)C2[C@@H]1OC3=O (some centres not stated) | 1.36% [at 38.5 µM]
COc1cc(C(C)=O)ccc1O[C@@H]1O[C@H](CO[C@@H]2OC[C@@H](O)[C@H](O)[C@H]2O)[C@@H](O)[C@H](O)[C@H]1O | -7.5% [at 25.3 µM]
CN[C@H](CNC(=O)N1CCC[C@@H]([C@@H](OCCNC(=O)OC)c2cccc(Cl)c2)C1)C[C@H]1CCCOC1 | 5.78%
O=C(O)CCc1cc2ccoc2cc1O[C@@H]1O[C@H](CO)[C@@H](O)[C@H](O)[C@H]1O | -0.567% [at 38.5 µM]
CC(C)[C@@H](C(=O)O)N1Cc2c(cc(O)c3c2O[C@]2(C3)[C@H](C)CCC3C(C)(C)[C@H](O)[C@H](O)C[C@@]32C)C1=O (some centres not stated) | -0.908% [at 25.3 µM]
CCOC(=O)CSc1nc2c(sc3ccccc32)c(=O)n1CCCN1CCCC1 | -11.7%
CC1CCC2(C(=O)O)CCC3(C)C(=CCC4C5(C)CCC(O)C(C)(C(=O)O)C5CCC43C)C2C1(C)O (configuration not stated) | 2.23% [at 25.3 µM]

Compound | activity change, negative = cytotoxicity
Cc1ccccc1N1CCN(S(=O)(=O)C[C@]23CC[C@H](C[C@@H]2NC(=O)[C@@H](N)CCS(C)(=O)=O)C3(C)C)CC1 | -1.13%
C/C=C(\C)C(=O)OCC1OC(OCC2OC(OC3(CO)OC(CO)C(O)C3O)C(O)C(O)C2O)C(O)C(O)C1O (configuration not stated) | 1.59% [at 25.3 µM]
COc1ccc(/C=C/C(=O)O[C@@H]2[C@@H](OC(C)=O)[C@@H](OC(C)=O)[C@H](O[C@H]3[C@@H]4C=CO[C@@H](O[C@@H]5O[C@H](CO)[C@@H](O)[C@H](O)[C@H]5O)[C@@H]4[C@@]4(CO)O[C@@H]34)O[C@H]2C)cc1 | 0.977% [at 25.3 µM]
CC1=C2C[C@@]3(C)[C@@H](CCC[C@@H]3C)C[C@@]2(O)OC1=O | -0.869%
COC(=O)/C=C/c1ccc(O[C@@H]2O[C@H](CO)[C@@H](O)[C@H](O)[C@H]2O)cc1 | -1.74% [at 38.5 µM]
FC(F)(F)Oc1ccc(-c2ccc3nnc(C(F)(F)F)n3c2)cc1 | 6.1%
C=C(C(=O)O)C1CC(OC(=O)CC(C)CC)C2(C)CCCC(=C)C2C1 (configuration not stated) | 10.7% [at 38.5 µM]
CC(C)(O)C1CC=C(C(=O)OC[C@H]2O[C@@H](OC(=O)C3=CCC(C(C)(C)O)CC3)[C@H](O)[C@@H](O)[C@@H]2O)CC1 (some centres not stated) | 3.53% [at 25.3 µM]
N#Cc1ccc(C2CCCc3cncn32)cc1 (configuration not stated) | -42.4% [at 25.3 µM]
C[C@@H]1O[C@@H](O[C@@H]2[C@@H](O)[C@H](O[C@@H]3[C@@H](O)[C@@H](O)[C@H](O[C@H]4[C@H](OC(=O)[C@]56CCC(C)(C)C[C@H]5C5=CCC7[C@@]8(C)C[C@H](O)[C@H](O[C@@H]9O[C@H](C(=O)O)[C@@H](O)[C@H](O)[C@H]9O)[C@@](C)(CO)C8[C@H](O)C[C@@]7(C)[C@]5(C)C[C@H]6O)O[C@@H](CO)[C@@H]4O)O[C@H]3C)OC[C@H]2O)[C@H](O)[C@H](O)[C@H]1O (some centres not stated) | 11.5% [at 6.55 µM]
O=C(O)c1cccc(C(=O)CCC2OC(n3cnc4c(=O)[nH]cnc43)C(O)C2O)c1 (configuration not stated) | 1.23% [at 25.3 µM]
CC1(CO)CCCC2(C)C1C(OC(=O)c1ccccc1)CC1C(=O)OCC12O (configuration not stated) | 0.375% [at 38.5 µM]
CC1C2=CC(=O)OC2(O)CC2C1C(O)CC1C(C)(CO)CCCC21C (configuration not stated) | 10.3% [at 38.5 µM]
COc1cc2c(cc1OC)N1C(=O)C[C@@]34C=CC[N@+]5([O-])CC[C@H]2[C@H](CC3)[C@@]145 | 5.55% [at 38.5 µM]
CCCN1CCC[C@@H](c2cccc(S(C)(=O)=O)c2)C1 | 3.26%
CC1CCC2(C(=O)OC3OC(CO)C(O)C(O)C3O)CCC3(C)C(=CCC4C5(C)CCC(O)C(C)(CO)C5CCC43C)C2C1(C)O (configuration not stated) | -11.4% [at 25.3 µM]
COc1ccc(Oc2c(Cl)cnn(C3c4ccccc4-c4ccccc43)c2=O)cc1 | -13.2%
Cc1nnc(-c2sc(NC(=O)[C@H](C(C)C)n3c(=O)[nH]c4ccccc4c3=O)nc2C)o1 | 9.78%

Reference: PubChem BioAssay (NCATS)
